The OligoGym collection

The sequences below were run against SFTA2 (assay: pooled miR-30 sensor sort-seq; sequence = guide strand). Settings: shRNA.
Note: reference of the scale not given here.

| Sequence | sensor-assay potency score (higher = more potent) |
| --- | --- |
| TTGAGATCTTGCATGGTGGAGG | -0.323 |
| TTCAGTTGCAAAGTCATACCCG | 0.378 |
| TCAGTTGCAAAGTCATACCCGG | 0.0994 |
| ATTTGTCAGAAAAGACTCCTTC | 0.636 |
| TCAAGCAATTCCAGGAAGCTGG | -0.742 |

Each sequence was assayed against SGK1 in the same assay as above. Settings: shRNA.

| Sequence | sensor-assay potency score (higher = more potent) |
| --- | --- |
| TTTGCTGAGAAGGACTTGGTGG | 0.0605 |
| TTCTTCAACAGAACATTCCGCT | 0.565 |
| TTTGACTGCATAGAACACTTCT | 0.33 |
| TTATTAATGAGATCATCCCAGT | -0.742 |
| TTGCTAGAAGAACCTTTCCAAA | -1.79 |
| TTTAGCATGAGGATTGGACGAC | -0.303 |
| TTCTGTAAAACTTTGACTGCAT | 0.858 |
| TTGTCGTACATTTCAGCTGTGT | -0.298 |
| TACAATTTGTCAGCAGTCTGGA | 0.173 |
| TACATTTCAGCTGTGTTTCGGC | 0.293 |
| TAAGTCTCTATAAACGATGTTC | -0.772 |
| TTTTAAGTCTCTATAAACGATG | -1.25 |
